For 6 molecules, Potency, outcome and max activation results are on record in PubChem BioAssay (Tox21).

Assay [1] can be described thus: Human pregnane X receptor (PXR) small molecule agonists, qHTS cell viability counter screen (AID 1346977). Also: nearly all actives have a fitted effect of over 50% in size. The procedure, abridged:
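HepG2 cells stably carrying the PXR-Luc reporter are cultured with 5% charcoal-stripped FBS and treated with compounds for 24hr. CellTiter-Fluor is added at 23hr and fluorescence is read after 1hr.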
(In general: In qHTS, concentration-response curves come from the screen itself.)

Assay [2] in a line: Caspase-3/7 induction in HepG2 cells by small molecules, qHTS assay (AID 1346978). Also: nearly all actives have a fitted effect of over 15% in size. The procedure, abridged:
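Wild-type HepG2 cells, 2,000/well, settled 5 hr at 37 C and 5% CO2, then compound-treated for 17 hr; caspase-3/7 activity read by luminescent Caspase-Glo 3/7 after 30 min at room temperature.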

Assay [3] can be described thus: Caspase-3/7 induction in CHO-K1 cells by small molecules, qHTS cell viability counter screen (AID 1346979). Also: nearly all actives have a fitted effect of over 35% in size. The procedure, abridged:
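Seeding: 1,500 CHO-K1 cells/well. Rest: 5hr, 37C. Treatment: compounds in DMSO, 16hr. Read: CellTiter-Fluor, 1hr, fluorescence.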

A short description of assay [4]: Caspase-3/7 induction in CHO-K1 cells by small molecules, qHTS assay (AID 1346980). Also: nearly all actives have a fitted effect of over 15% in size. The procedure, abridged: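 Wild-type CHO-K1 cells exposed to compounds for 17hr at 37 C, 5% CO2. Caspase-3/7 activity then measured by Caspase-Glo 3/7 luminescence after 30min at room temperature.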
Assay [5] is described as follows: Caspase-3/7 induction in HepG2 cells by small molecules, qHTS cell viability counter screen (AID 1346981). Also: series mostly up to about 92 µM; nearly all actives have a fitted effect of over 30% in size. The procedure, abridged:
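After a 5-hr attachment period at 37 C and 5% CO2, wild-type HepG2 cells received compounds in DMSO. Sixteen hours later CellTiter-Fluor was dispensed and the fluorescent signal quantified after a further hour.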

Assay [6] concerns the target Nuclear receptor subfamily 1 group I member 2 (Homo sapiens) (UniProt O75469). The assay is described as follows: Human pregnane X receptor (PXR) small molecule agonists, qHTS assay (AID 1346982). Also: nearly all actives have a fitted effect of over 35% in size. Also: potency is read from the fitted curve at half-maximal effect. The gist of the method:
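Tox21 qHTS; PXR-Luc HepG2; compounds pinned from DMSO; 24 hr, 37 C; ONE-Glo luciferase detection, 30 min room temperature.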

For assay [7], the target named is Acetylcholinesterase (Homo sapiens) (UniProt P22303). The assay is described as follows: Acetylcholinesterase (AChE) small molecule antagonists: colormetric cell-based qHTS assay (AID 1347395; calls by dose curve; also: nearly all actives have a fitted effect of over 30% in size). The gist of the method: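 Quantitative HTS in attached SH-SY5Y cells: 30 min compound exposure, then 90 min with acetylthiocholine and DTNB at 37 C; colour from thiocholine reports AChE activity.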

The target is the same in assay [8]. Kind of assay: Acetylcholinesterase (AChE) small molecule antagonists: enzyme-based qHTS assay (AID 1347397; calls by dose curve; also: nearly all actives have a fitted effect of over 55% in size). The settings on record: Potency: AChE enzyme activity inhibition. The procedure, abridged:
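Colorimetric DTNB read-out of thiocholine released from acetylthiocholine by recombinant human AChE (50 mU/mL as dispensed). Compounds were preincubated 30 min at RT before substrate/DTNB addition, with a 10 min RT reaction.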

Assay [9] shares this target. Kind of assay: Acetylcholinesterase (AChE) small molecule antagonists: fluorescence cell-based qHTS assay (AID 1347398; calls by dose curve; also: nearly all actives have a fitted effect of over 50% in size). The conditions noted are these: Potency: AChE activity. The gist of the method:
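SH-SY5Y, 2,000 cells/well, attached overnight; cmpd 30 min 37 C; acetylthiocholine/Thiolite Green cocktail 40 min RT; fluorescence Ex/Em 490/520 nm.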

For assay [10] the target is unchanged. Kind of assay: Acetylcholinesterase (AChE) small molecule antagonists: enzyme-based qHTS assay with human liver microsomes (AID 1347399; calls by dose curve; also: nearly all actives have a fitted effect of over 60% in size). The conditions noted are these: Potency: qHTS inhibition. The procedure, abridged: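 Recombinant human AChE (50 mU/mL in the enzyme mix) and human liver microsomes (0.25 mg/mL final) were preincubated with compound and NADPH (0.25 mg/mL final) for 30 min at 37 C. Acetylthiocholine/DTNB was then added; thiocholine was read colorimetrically after 10 min at room temperature.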

Assay [11] concerns the target Cytochrome P450 2D6 (Homo sapiens) (UniProt P10635). Kind of assay: Cytochrome P450 Family 2 Subfamily D Member 6 (CYP2D6) small molecule antagonists: luciferase reporter qHTS assay (AID 1671196). Also: nearly all actives have a fitted effect of over 50% in size. Also: potency is read from the fitted curve at half-maximal effect. The gist of the method:
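Room-temperature luminescent CYP2D6 activity assay: compound preincubated 10 min with enzyme–substrate mix, NADPH-initiated reaction 1 h, detection reagent 20 min before reading.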
On the technique in general: Reporter assays use an easily measured gene product as a stand-in for the process of interest.

The target in assay [12] is Cytochrome P450 2C19 (Homo sapiens) (UniProt P33261). Kind of assay: Cytochrome P450 Family 2 Subfamily C Member 19 (CYP2C19) small molecule antagonists: luciferase reporter qHTS assay (AID 1671197). Also: nearly all actives have a fitted effect of over 65% in size. Also: potency is read from the fitted curve at half-maximal effect. The procedure, abridged:
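Luminescent readout of CYP2C19 activity: luciferin product detected 20 min after adding detection reagent. Before that, compound and enzyme-substrate mix preincubated 10 min at room temperature; NADPH-regenerating system started a 1 h, 37C reaction. Ketoconazole as positive control.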

The target of assay [13] is Cytochrome P450 2C9 (Homo sapiens) (UniProt P11712). The assay is described as follows: Cytochrome P450 Family 2 Subfamily C Member 9 (CYP2C9) small molecule antagonists: luciferase reporter qHTS assay (AID 1671198). Also: nearly all actives have a fitted effect of over 50% in size. Also: potency is read from the fitted curve at half-maximal effect. The gist of the method:
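P450-Glo proluciferin substrate with CYP2C9 enzyme; 10 min RT preincubation, then NADPH regeneration 1 h at 37C; luciferin detection reagent 20 min RT, luminescence in relative luminescence units.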

Assay [14] addresses Cytochrome P450 1A2 (Homo sapiens) (UniProt P05177). Kind of assay: Cytochrome P450 Family 1 Subfamily A Member 2 (CYP1A2) small molecule antagonists: luciferase reporter qHTS assay (AID 1671199). Also: nearly all actives have a fitted effect of over 50% in size. Also: potency is read from the fitted curve at half-maximal effect. The procedure, abridged: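 Room-temperature CYP1A2 reaction with proluciferin substrate: compounds added from DMSO, 10 min preincubation, NADPH regeneration for 1 h. Luciferin detection reagent then added; luminescence recorded as RLU.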

Assay [15] deals with Voltage-gated inwardly rectifying potassium channel KCNH2 (Homo sapiens) (UniProt Q12809). The assay is described as follows: Human Ether-a-go-go-Related Gene (hERG) channel small molecule antagonists: fluorescence cell-based qHTS assay (AID 1671200). The procedure, abridged: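 First, 1000 cells per well are seeded and cultured overnight at 37 C. Next, FluxOR II dye is loaded for 1 h at room temperature, protected from light. After 10 more minutes, stimulus is added and fluorescence is read.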

The target in assay [16] is Cytochrome P450 3A4 (Homo sapiens) (UniProt P08684). The assay is described as follows: Cytochrome P450 Family 3 Subfamily A Member 4 (CYP3A4) small molecule antagonists: luciferase reporter qHTS assay (AID 1671201). Also: nearly all actives have a fitted effect of over 50% in size. Also: potency is read from the fitted curve at half-maximal effect. The procedure, abridged: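 Enzyme and proluciferin substrate are mixed with test chemicals for 10 min, then NADPH regeneration system drives turnover for 1 h at room temperature. A detection reagent halts the reaction; luminescence after 20 min gives relative activity.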

The target in assay [17] is Nuclear receptor subfamily 1 group I member 2 (Rattus norvegicus) (UniProt Q9R1A7). Kind of assay: Rat pregnane X receptor (rPXR) activation by small molecules, qHTS assay (AID 1346983). Also: nearly all actives have a fitted effect of over 20% in size. The conditions noted are these: rPXR luciferase reporter cells, One-Glo luminescence, 24 h; max activation: stronger effect = higher value. The procedure, abridged:
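Cell-based rPXR activation assay: rPXR cells, 2,000 per well, rested 5hr at 37 C, then exposed to compounds in DMSO for 24 hr at 37 C. Luciferase activity read by One-Glo luminescence after 30 min at room temperature.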

The target of assay [18] is Nuclear receptor subfamily 1 group I member 2 (Homo sapiens) (UniProt O75469). Kind of assay: CYP3A4 induction through human pregnane X receptor (PXR) by small molecules, qHTS assay (AID 1346984). Also: nearly all actives have a fitted effect of over 40% in size. The gist of the method:
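Cells (DPX-2; HepG2 with PXR element plus CYP3A4-promoter luciferase) settled 5hr, then were treated 24hr at 37C. A 3hr, 3uM-final Luciferin-IPA step preceded luminescence measurement with One-Glo.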

For assay [19] the target is unchanged. The assay is described as follows: Human pregnane X receptor (PXR) activation by small molecules, qHTS assay (AID 1346985). Also: nearly all actives have a fitted effect of over 40% in size. The procedure, abridged:
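DPX-2 cells (HepG2 co-transfected with a PXR response element and a CYP3A4-promoter luciferase construct) were seeded at 2,000 per well, rested 5 hr at 37C, then exposed to DMSO-dissolved compounds for 24 hr. Activation was read as luciferase luminescence.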

The target in assay [20] is Thyrotropin-releasing hormone receptor (Homo sapiens) (UniProt P34981). Kind of assay: qHTS assay to identify small molecule agonists of the thyrotropin-releasing hormone receptor (TRHR) signaling pathway (AID 1346891; calls by dose curve;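 also: HEK293 cells expressing TRHR with calcium dye readout; series mostly up to about 58 µM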). The procedure, abridged:
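Kinetic fluorescence (3 min, 1 s intervals) reported intracellular calcium after compound transfer onto TRHR-Hek293 cells pre-loaded with dye for 2 h at 37 °C.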

Molecules are shown by their SMILES. Values joined by “and” are separate entries in the source; they are usually repeats but may differ in a detail not shown here. Equal values may be shown once. Results filed as inconclusive are left out. More than one record can exist for a structure, and the calls need not agree. Active and inactive are the calls of the source. Unless noted, calls follow the shape of the dose curve; as a rule, active = well fitted curve in the direction sought with a large enough effect in the repeat runs; inconclusive = weak or mixed curves; inactive = no such curve, though single readings can be large; an effect the other way counts as inactive or inconclusive.
% is scaled to controls: 0 for no effect and ±100 for the full control effect.

Chain of Cytochrome P450 3A4 (Homo sapiens) (P08684 whole entry, looked up): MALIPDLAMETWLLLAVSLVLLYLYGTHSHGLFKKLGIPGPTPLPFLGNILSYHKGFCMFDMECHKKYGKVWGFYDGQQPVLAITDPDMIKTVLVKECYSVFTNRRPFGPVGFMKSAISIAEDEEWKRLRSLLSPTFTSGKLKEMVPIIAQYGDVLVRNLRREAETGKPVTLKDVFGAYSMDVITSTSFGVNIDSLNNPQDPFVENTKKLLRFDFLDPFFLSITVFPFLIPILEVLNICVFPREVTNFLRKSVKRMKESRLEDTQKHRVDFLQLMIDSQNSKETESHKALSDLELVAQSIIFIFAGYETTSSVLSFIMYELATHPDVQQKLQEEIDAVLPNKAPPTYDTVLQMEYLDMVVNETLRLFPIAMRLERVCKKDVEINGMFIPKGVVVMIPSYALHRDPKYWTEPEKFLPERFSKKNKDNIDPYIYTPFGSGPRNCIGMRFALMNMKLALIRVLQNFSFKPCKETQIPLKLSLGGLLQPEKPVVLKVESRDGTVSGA
Chain of Thyrotropin-releasing hormone receptor (Homo sapiens) (P34981 whole entry, looked up): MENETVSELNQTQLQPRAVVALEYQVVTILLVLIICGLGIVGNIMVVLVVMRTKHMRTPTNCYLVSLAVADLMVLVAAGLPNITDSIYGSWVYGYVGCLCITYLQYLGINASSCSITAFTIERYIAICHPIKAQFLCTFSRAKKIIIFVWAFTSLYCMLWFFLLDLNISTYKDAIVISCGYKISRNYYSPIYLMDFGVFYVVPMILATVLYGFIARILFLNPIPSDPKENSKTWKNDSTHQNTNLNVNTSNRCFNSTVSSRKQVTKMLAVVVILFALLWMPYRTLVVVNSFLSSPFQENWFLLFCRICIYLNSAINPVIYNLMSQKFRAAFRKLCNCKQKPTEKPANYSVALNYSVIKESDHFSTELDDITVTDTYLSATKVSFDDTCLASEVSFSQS
Chain of Cytochrome P450 2D6 (Homo sapiens) (P10635 whole entry, looked up): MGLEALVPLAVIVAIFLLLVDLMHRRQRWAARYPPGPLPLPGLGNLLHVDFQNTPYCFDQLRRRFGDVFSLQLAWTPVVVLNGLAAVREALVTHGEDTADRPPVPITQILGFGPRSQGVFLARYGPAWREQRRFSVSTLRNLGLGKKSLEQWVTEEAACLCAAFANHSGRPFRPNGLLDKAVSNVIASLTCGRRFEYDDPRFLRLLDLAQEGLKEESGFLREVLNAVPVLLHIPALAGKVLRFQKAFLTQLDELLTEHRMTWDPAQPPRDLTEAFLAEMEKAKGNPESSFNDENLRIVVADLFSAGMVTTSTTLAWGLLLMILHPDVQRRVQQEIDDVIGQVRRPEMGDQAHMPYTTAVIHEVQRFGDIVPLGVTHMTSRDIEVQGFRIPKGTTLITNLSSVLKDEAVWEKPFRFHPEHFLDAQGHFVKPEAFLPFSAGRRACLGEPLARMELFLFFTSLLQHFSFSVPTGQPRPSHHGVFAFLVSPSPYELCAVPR
Chain of Cytochrome P450 1A2 (Homo sapiens) (P05177 whole entry, looked up): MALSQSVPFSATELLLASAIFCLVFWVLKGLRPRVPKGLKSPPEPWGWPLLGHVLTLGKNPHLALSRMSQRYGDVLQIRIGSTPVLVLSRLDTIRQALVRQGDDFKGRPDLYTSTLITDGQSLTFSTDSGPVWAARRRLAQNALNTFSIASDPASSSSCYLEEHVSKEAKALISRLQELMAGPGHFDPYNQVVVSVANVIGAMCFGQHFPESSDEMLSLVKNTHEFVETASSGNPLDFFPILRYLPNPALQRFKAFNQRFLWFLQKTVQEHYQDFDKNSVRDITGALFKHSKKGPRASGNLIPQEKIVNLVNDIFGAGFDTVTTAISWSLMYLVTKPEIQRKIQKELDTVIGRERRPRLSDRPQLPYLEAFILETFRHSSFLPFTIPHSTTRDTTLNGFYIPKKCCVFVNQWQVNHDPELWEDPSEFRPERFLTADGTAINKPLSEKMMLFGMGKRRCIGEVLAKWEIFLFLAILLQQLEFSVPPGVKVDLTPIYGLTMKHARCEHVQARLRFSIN
Chain of Acetylcholinesterase (Homo sapiens) (P22303 whole entry, looked up): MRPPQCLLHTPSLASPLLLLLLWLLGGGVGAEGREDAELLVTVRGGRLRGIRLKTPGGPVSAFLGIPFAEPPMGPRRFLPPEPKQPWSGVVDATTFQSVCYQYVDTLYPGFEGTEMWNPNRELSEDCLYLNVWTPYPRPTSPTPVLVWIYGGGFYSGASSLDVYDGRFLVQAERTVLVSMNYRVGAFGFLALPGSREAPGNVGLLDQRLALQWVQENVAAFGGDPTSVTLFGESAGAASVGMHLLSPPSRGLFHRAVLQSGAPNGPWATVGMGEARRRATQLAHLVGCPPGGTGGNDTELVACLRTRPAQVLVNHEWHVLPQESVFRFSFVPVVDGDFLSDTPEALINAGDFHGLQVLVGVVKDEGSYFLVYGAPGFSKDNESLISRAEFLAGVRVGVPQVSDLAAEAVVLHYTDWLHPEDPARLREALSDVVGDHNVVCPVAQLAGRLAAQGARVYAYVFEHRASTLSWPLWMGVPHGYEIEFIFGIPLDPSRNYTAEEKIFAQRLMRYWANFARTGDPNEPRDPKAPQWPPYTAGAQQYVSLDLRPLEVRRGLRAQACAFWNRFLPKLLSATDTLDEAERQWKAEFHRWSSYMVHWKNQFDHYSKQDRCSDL
Chain of Voltage-gated inwardly rectifying potassium channel KCNH2 (Homo sapiens) (Q12809 whole entry, looked up): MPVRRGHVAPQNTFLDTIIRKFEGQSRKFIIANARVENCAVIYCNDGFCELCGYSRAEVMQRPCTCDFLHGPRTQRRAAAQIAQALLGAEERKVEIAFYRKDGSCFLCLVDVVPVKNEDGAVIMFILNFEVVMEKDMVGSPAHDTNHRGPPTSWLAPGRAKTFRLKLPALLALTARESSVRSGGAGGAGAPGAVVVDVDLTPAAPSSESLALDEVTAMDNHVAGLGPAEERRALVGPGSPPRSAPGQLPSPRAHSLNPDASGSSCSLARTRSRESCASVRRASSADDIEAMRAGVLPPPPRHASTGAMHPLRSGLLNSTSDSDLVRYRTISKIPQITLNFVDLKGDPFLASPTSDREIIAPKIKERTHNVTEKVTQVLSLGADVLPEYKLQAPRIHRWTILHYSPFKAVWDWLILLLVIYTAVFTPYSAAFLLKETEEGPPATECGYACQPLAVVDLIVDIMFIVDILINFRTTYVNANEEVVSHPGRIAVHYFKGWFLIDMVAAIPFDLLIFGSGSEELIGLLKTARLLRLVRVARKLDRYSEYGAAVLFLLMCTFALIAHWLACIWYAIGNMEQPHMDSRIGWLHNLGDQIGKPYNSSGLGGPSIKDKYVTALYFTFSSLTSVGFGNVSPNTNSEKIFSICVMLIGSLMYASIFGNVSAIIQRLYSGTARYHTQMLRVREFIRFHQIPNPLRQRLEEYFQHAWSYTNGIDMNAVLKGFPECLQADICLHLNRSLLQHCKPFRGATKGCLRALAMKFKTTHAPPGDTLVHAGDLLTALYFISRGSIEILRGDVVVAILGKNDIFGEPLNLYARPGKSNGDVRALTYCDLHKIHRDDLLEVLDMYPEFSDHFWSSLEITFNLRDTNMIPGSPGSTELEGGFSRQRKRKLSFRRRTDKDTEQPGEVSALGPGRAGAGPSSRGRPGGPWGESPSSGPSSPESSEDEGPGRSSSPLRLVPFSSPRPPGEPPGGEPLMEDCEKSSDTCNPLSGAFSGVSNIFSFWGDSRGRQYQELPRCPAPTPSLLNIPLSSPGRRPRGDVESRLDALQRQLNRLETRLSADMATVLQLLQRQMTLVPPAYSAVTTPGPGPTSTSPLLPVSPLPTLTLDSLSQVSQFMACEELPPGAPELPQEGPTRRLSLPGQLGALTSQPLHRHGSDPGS
Chain of Cytochrome P450 2C19 (Homo sapiens) (P33261 whole entry, looked up): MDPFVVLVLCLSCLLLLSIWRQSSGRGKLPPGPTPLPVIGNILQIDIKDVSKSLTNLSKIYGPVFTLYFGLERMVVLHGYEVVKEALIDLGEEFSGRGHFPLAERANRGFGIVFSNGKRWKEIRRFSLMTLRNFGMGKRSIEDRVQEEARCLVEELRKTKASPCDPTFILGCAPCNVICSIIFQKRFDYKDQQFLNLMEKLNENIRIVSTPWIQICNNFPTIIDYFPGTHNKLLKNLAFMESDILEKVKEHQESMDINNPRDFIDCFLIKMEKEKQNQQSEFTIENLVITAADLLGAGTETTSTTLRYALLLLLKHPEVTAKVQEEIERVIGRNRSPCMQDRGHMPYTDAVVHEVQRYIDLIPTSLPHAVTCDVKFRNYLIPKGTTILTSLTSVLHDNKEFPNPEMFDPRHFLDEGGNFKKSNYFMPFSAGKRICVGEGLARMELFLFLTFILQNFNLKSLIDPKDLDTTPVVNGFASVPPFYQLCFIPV
Chain of Nuclear receptor subfamily 1 group I member 2 (Homo sapiens) (O75469 whole entry, looked up): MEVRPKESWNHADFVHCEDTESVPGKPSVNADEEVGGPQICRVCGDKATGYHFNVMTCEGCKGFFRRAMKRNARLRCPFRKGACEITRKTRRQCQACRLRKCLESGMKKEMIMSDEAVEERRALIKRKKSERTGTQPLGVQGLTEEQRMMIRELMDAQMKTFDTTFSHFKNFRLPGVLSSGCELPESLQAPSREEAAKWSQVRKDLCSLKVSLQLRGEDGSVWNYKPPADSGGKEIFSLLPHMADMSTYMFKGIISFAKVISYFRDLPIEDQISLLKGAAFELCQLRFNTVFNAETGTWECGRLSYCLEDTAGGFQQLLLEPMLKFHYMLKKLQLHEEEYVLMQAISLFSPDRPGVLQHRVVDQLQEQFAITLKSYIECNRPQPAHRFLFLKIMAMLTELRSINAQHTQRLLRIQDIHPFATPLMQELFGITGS

As to `CN(C)NC(=O)CCC(=O)O`, the Potency entry in assay [1], in assay [3], in assay [5], in assay [6], in assay [7] and in assay [8] was “inactive” throughout. Further, the Potency entry in [9], in assay [10], in [11], in assay [12], in assay [13] and in assay [14] was “inactive” each time. Besides, the Potency result in assay [15] and in assay [16] was “inactive” each time. Further, the outcome in [2] and in [4] was inactive.
For the molecule `Cc1ccccc1N`, the Potency result in [1], in assay [3], in [5] and in assay [15] was “inactive” throughout. Moreover, the call in [2] and in assay [4] was inactive. The Potency result in assay [6] was “inactive and 54.5 µM (active)”; in assay [11] it was “inactive and 40.7 µM (active)”; in assay [13], 40.7 µM (active) and 79.6 µM (active) and 35.6 µM (active); in [14], “inactive and 36.3 µM (active) and 31.7 µM (active)”; in assay [16], “inactive and 28.8 µM (active) and 28.3 µM (active)”.
On to `CN1C(=O)CCS(=O)(=O)C1c1ccc(Cl)cc1` (centres undefined), for which the Potency result in [1], in [3], in [5], in assay [6], in assay [7] and in assay [8] was “inactive” each time. The Potency result in assay [9], in [10], in assay [11], in [13], in [15] and in assay [16] was “inactive” throughout. Also, the result in assay [2] and in assay [4] was inactive. Besides, the Potency in [12] was 28.3 µM (active).
In the case of `Cc1cc(Cl)ccc1OC(C)C(=O)O` (centres undefined), the Potency entry in assay [1], in [5], in [6], in assay [8], in assay [9] and in assay [10] was “inactive” in each case. Moreover, the Potency result in assay [11], in [14], in [15] and in assay [16] was “inactive” in each case. The molecule was called inactive in [2] and in assay [4]. In addition, the Potency in assay [12] was 78.3 µM (active) and inactive; in [13], 44.1 µM (active) and inactive.
For `C[C@]12CC[C@H](O)CC1=CC[C@@H]1[C@@H]2CC[C@]2(C)C(=O)CC[C@@H]12`, the Potency result in assay [1], in assay [3], in assay [5], in [18], in [19] and in assay [7] was “inactive” in each case. In addition, the Potency result in [8], in [9], in [10], in assay [11], in assay [14] and in assay [16] was “inactive” in each case. Also, the molecule was classed as inactive in assay [2] and in assay [4]. For the same molecule, the Potency in assay [6] was 54.5 µM (active) and 48.6 µM (active) and inactive; in assay [12], 79.7 µM (active) and 71 µM (active) and inactive; in assay [13] it was 44.8 µM (active) and 31.7 µM (active) and 19.5 µM (active). Moreover, the max activation in [17] is -3.38% (inactive).
For `Cc1cccc(N)c1`, the molecule was classed as inactive in assay [20]. Moreover, the Potency entry in assay [1], in assay [3], in [5], in [7], in assay [8] and in assay [9] was “inactive” each time. Also, the Potency entry in [10] and in assay [15] was “inactive” in each case. Also, the Potency in assay [6] was 54.6 µM (active) and inactive; in assay [11] it was 31.8 µM (active) and inactive; in assay [12], 7.99 µM (active) and 45.1 µM (active) and 39.9 µM (active); in assay [13], 8.96 µM (active) and 35.6 µM (active); in [14], 31.8 µM (active) and inactive and 31.7 µM (active); in assay [16], 3.18 µM (active) and inactive.
